Laboratory results: PubChem BioAssay AID485284 (NMMLSC, 2010)
Measured potencies and affinities stand elsewhere.

Test: loss of vesicle association with mouse CD8+ T cells – mouse 2C CD8+ T cells, flow cytometry, dose response (AID 485284);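 also: drosophila derived vesicles carrying Ld MHC with QL9 peptide plus B7-1 and ICAM-1; vesicle binding seen as anti-B7-1 PE fluorescence on CD8 gated cells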
Details: 2C mouse CD8+ T cell-exosome binding; at 45 µM (top of the series)

Compound	binding remaining, % of control [%]
CC(C)[C@H]1C(=O)Nc2ccccc2N1C(=O)N[C@@H](Cc1ccccc1)C(=O)N[C@@H](Cc1ccccc1)C(=O)O	168
COc1ccc(/C=C2\SC(N3CCc4ccccc4C3)=NC2=O)cc1OC	18.6
CCCCn1c(N)c(N(CCOC)C(=O)C2CC(=O)N(c3ccc(CC)cc3)C2)c(=O)[nH]c1=O (centres undefined)	17.2
C=CCN(c1ccc(Br)cc1C(=O)OC)S(C)(=O)=O	115
CC(Sc1nc2ccccc2[nH]1)C(=O)NC1CCCCC1C (centres undefined)	87.9
CN1CCN(S(=O)(=O)c2cccc(C(=O)Nc3cc(C(F)(F)F)ccc3N3CCCCC3)c2)CC1	51.4
CCOc1ccc(C(=O)NNC(=O)CN2C(=O)C3CC=CCC3C2=O)cc1OC (centres undefined)	194
COc1ccccc1N1CCN(C(=O)C2CCCN(S(=O)(=O)c3ccc(C)cc3)C2)CC1 (centres undefined)	132
CCOc1ccc(NC(=O)CN(C)C(=O)C2CC(=O)N(Cc3ccco3)C2)cc1OCC (centres undefined)	145
Cc1ccc(S(=O)(=O)Nc2c3ccccc3nc(=O)n2-c2ccccc2)cc1	71.8
CCCCN(C(=O)CCCc1nc2ccccc2s1)c1c(N)n(CC(C)C)c(=O)[nH]c1=O	187
CCOC(=O)C1(CC2CCCCO2)CCN(S(=O)(=O)c2ccc(C)s2)CC1 (centres undefined)	105
CCOc1ccc(CCNC(=O)c2cccc(-n3cnnn3)c2)cc1OCC	164
CN1CCN(S(=O)(=O)c2ccc(C(=O)Nc3ccccc3)cc2)CC1	124
COc1cc(OC)c2cc(C(=O)N[C@H](C(=O)N3CCC[C@H]3C(=O)O)C(C)C)n(C)c2c1	99.6
CCOC(=O)CSc1nnnn1-c1cc(OC)c(Cl)cc1OC	136
O=C1N=C(N2CCOCC2)S/C1=C\c1cccs1	99.5

Compound	binding remaining, % of control [%]
CCOC(=O)c1cn(CC)c2cc(Cl)c([N+](=O)[O-])cc2c1=O	128
CCCCOc1ccc(C(=O)NCC(=O)N2CCN(C(=O)c3ccco3)CC2)cc1	23.6
CCOc1ccc(NC(=O)CN(C)C(=O)c2ccc(N3CCOCC3)c([N+](=O)[O-])c2)cc1OCC	134
O=C1CC(c2nc3ccccc3[nH]2)CN1Cc1ccccc1 (centres undefined)	207
CCCc1nnc(NC(=O)c2ccc(S(=O)(=O)N(C)c3ccccc3OC)cc2)s1	142
CSCCC(NC(=O)c1ccc(=O)n(C)n1)c1nc2ccccc2[nH]1 (centres undefined)	149
O=C(CN1C(=O)NC2(CCCCCC2)C1=O)N1CCN(c2ccc(F)cc2)CC1	110
COc1ccc(NC(=O)CC2C(=O)N(Cc3ccccc3)C(=S)N2CCN2CCOCC2)cc1 (centres undefined)	106
COc1ccc(CN2C(=O)C(C)Nc3ncnc(N4CCN(c5ccccn5)CC4)c32)cc1 (centres undefined)	22
N#Cc1cccc(NC(=O)CN2C(=O)NC3(CCCCCC3)C2=O)c1	176
O=C(CCC(=O)N1CCOCC1)NCc1cccc(C(F)(F)F)c1	64.2
Cc1cc(=O)oc2c3c(cc(OCC(=O)NCc4ccncc4)c12)OC(C)(C)CC3	119
O=C(Cc1ccc2c(c1)OCCO2)Nc1cccc(S(=O)(=O)N2CCOCC2)c1	135
COC(=O)c1ccc(OC(=O)CS(=O)c2ccccc2[N+](=O)[O-])cc1 (centres undefined)	97.9
COc1ccc(NC(=O)CN2CCN(S(=O)(=O)c3ccc(Cl)cc3)CC2)cc1	79.2
Cn1c(=O)c2cc(S(=O)(=O)NCCC(=O)NC3CCCCCC3)ccc2n(C)c1=O	83.7
Cc1ccc(S(=O)(=O)N2CCN(CCOc3c(Cl)cccc3Cl)CC2)cc1C	100
